# In ChEMBL document CHEMBL1961873, “Compounds: GSK PKIS; Assays: Nanosyn kinase panel” (2012):
# Legend:
# [1] = molecular target: Fibroblast growth factor receptor 4 (Homo sapiens) (UniProt P22455); details: at 1 µM;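 note: reported figure is the averaged percent inhibition of FGFR4, from the GSK PKIS kinase screening panel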
# [2] = molecular target: Tyrosine-protein kinase Fgr (Homo sapiens) (UniProt P09769); details: at 0.1 µM
# [3] = molecular target: Tyrosine-protein kinase Fgr (Homo sapiens) (UniProt P09769); details: at 1 µM
# [4] = molecular target: Vascular endothelial growth factor receptor 1 (Homo sapiens) (UniProt P17948); details: at 0.1 µM
# [5] = molecular target: Vascular endothelial growth factor receptor 1 (Homo sapiens) (UniProt P17948); details: at 1 µM
# [6] = molecular target: Receptor-type tyrosine-protein kinase FLT3 (Homo sapiens) (UniProt P36888); details: at 0.1 µM
# [7] = molecular target: Receptor-type tyrosine-protein kinase FLT3 (Homo sapiens) (UniProt P36888); details: at 1 µM
# [8] = system: T1, Receptor-type tyrosine-protein kinase FLT3 (Homo sapiens), P36888 [D835Y]; details: at 0.1 µM
# T1 sequence (whole entry): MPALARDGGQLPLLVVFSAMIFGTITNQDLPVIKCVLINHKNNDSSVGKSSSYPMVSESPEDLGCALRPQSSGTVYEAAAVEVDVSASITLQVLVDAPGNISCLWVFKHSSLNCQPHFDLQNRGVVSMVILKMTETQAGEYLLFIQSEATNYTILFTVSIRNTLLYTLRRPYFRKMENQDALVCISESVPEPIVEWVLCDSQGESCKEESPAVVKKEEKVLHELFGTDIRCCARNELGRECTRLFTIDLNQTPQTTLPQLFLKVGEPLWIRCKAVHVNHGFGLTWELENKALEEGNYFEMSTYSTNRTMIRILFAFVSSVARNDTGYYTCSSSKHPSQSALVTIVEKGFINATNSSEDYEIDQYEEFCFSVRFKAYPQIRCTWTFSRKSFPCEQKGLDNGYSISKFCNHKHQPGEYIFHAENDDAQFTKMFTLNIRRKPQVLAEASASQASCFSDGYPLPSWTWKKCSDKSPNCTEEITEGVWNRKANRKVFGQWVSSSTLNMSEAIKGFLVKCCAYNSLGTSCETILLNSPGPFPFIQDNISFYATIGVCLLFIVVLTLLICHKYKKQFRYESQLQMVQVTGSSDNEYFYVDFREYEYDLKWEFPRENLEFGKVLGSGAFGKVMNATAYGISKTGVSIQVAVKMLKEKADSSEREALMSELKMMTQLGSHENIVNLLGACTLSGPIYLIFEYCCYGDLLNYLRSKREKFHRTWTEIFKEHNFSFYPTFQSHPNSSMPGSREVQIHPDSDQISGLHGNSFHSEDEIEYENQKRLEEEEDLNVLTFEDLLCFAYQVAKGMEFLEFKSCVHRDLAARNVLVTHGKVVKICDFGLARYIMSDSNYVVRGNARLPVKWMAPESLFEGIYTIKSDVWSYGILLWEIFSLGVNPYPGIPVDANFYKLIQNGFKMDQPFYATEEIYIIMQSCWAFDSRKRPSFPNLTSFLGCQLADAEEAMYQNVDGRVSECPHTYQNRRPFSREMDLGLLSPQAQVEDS
# [9] = molecular target: Non-receptor tyrosine-protein kinase TYK2 (Homo sapiens) (UniProt P29597); details: at 1 µM;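 note: values are mean percent inhibition of TYK2 kinase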
# [10] = molecular target: T2, Tyrosine-protein kinase receptor TYRO3 (Homo sapiens) (UniProt Q06418); details: at 0.1 µM;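 note: reported percentages are averaged inhibition values of TYRO3 kinase activity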
# T2 sequence (whole entry): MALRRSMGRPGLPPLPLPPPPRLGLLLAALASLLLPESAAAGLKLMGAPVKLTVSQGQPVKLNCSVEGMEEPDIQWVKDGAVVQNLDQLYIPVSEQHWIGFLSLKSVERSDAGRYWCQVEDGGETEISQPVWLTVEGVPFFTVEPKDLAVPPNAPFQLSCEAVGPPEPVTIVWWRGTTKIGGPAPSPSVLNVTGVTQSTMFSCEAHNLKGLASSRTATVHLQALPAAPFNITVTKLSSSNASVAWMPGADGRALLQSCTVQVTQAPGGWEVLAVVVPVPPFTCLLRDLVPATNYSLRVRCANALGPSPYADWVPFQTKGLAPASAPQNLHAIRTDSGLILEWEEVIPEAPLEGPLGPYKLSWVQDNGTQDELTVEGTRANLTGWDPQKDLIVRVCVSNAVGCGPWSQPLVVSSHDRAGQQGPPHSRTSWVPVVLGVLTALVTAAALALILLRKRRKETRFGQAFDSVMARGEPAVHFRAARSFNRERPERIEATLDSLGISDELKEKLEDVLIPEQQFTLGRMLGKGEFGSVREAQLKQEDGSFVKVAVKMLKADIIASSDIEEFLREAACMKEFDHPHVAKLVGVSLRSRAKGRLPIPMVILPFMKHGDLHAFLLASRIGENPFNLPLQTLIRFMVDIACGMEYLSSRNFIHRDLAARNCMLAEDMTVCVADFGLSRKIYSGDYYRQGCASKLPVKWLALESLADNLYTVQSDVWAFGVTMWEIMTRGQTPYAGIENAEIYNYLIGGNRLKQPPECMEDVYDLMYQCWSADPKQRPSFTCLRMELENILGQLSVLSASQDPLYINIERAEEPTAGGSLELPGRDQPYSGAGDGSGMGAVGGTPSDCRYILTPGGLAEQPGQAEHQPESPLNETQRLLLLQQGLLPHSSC
# Chain of Non-receptor tyrosine-protein kinase TYK2 (Homo sapiens) (P29597 whole entry): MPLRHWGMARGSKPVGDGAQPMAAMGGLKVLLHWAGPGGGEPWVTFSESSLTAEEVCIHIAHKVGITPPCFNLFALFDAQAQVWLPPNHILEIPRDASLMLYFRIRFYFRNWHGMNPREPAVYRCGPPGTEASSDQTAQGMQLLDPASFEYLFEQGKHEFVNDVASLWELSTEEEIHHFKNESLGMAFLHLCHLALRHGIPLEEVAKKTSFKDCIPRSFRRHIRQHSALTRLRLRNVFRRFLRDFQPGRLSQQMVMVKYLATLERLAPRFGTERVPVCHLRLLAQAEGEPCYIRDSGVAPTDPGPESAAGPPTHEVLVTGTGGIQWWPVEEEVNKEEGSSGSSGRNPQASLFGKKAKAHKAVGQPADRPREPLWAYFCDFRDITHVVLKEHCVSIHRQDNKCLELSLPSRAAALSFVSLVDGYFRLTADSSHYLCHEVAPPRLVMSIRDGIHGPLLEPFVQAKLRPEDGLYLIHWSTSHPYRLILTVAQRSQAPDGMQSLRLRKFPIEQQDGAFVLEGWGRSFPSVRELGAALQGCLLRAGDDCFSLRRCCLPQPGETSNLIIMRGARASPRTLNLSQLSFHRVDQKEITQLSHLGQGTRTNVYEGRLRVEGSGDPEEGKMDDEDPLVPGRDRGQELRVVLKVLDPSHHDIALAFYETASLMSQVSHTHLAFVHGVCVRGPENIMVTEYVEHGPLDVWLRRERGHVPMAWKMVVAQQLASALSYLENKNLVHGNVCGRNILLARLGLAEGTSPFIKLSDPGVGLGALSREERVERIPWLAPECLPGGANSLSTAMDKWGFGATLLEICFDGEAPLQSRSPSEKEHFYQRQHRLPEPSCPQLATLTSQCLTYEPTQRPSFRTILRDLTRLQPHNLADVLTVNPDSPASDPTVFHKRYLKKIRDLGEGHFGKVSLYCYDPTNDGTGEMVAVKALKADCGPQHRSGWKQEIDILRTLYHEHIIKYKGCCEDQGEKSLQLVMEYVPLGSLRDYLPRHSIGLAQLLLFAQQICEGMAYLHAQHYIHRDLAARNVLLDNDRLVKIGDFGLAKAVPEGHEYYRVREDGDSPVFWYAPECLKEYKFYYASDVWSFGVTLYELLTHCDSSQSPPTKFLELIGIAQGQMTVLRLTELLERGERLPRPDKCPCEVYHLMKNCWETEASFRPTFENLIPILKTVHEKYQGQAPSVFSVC
# Chain of Fibroblast growth factor receptor 4 (Homo sapiens) (P22455 22-802 limits assumed): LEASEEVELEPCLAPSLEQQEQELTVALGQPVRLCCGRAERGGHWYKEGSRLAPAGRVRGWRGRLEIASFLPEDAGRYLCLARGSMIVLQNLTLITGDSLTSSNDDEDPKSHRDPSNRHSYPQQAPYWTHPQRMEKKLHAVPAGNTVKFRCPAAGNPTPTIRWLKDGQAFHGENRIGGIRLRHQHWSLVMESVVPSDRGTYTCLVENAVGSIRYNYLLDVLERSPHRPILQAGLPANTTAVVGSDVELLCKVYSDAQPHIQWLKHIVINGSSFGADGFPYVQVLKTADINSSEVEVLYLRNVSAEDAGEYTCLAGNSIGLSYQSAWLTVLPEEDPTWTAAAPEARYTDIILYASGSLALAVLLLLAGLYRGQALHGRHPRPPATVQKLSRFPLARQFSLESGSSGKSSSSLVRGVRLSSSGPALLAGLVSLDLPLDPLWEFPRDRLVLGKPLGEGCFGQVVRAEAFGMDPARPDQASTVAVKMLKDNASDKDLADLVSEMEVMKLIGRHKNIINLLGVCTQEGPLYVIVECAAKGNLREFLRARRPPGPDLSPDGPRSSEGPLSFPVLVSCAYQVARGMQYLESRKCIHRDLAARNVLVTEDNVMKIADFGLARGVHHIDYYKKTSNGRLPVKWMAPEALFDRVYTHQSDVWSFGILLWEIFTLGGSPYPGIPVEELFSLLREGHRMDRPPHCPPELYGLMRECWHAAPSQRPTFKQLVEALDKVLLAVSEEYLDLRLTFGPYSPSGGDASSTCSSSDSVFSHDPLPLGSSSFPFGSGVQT
# Chain of Tyrosine-protein kinase Fgr (Homo sapiens) (P09769 2-529 limits assumed): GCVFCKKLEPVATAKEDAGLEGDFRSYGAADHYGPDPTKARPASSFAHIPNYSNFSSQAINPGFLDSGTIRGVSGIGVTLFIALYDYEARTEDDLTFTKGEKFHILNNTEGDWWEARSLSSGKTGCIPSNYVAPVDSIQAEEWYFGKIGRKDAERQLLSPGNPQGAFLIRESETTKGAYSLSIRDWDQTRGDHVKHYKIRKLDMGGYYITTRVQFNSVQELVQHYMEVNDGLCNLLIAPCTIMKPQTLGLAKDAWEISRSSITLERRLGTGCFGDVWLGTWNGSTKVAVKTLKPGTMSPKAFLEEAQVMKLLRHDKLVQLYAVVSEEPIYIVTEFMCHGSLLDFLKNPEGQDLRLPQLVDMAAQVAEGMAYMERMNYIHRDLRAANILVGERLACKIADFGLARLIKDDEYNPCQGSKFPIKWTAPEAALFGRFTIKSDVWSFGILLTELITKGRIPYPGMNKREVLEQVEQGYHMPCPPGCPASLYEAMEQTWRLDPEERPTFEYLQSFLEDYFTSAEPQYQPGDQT
# Chain of Vascular endothelial growth factor receptor 1 (Homo sapiens) (P17948 whole entry): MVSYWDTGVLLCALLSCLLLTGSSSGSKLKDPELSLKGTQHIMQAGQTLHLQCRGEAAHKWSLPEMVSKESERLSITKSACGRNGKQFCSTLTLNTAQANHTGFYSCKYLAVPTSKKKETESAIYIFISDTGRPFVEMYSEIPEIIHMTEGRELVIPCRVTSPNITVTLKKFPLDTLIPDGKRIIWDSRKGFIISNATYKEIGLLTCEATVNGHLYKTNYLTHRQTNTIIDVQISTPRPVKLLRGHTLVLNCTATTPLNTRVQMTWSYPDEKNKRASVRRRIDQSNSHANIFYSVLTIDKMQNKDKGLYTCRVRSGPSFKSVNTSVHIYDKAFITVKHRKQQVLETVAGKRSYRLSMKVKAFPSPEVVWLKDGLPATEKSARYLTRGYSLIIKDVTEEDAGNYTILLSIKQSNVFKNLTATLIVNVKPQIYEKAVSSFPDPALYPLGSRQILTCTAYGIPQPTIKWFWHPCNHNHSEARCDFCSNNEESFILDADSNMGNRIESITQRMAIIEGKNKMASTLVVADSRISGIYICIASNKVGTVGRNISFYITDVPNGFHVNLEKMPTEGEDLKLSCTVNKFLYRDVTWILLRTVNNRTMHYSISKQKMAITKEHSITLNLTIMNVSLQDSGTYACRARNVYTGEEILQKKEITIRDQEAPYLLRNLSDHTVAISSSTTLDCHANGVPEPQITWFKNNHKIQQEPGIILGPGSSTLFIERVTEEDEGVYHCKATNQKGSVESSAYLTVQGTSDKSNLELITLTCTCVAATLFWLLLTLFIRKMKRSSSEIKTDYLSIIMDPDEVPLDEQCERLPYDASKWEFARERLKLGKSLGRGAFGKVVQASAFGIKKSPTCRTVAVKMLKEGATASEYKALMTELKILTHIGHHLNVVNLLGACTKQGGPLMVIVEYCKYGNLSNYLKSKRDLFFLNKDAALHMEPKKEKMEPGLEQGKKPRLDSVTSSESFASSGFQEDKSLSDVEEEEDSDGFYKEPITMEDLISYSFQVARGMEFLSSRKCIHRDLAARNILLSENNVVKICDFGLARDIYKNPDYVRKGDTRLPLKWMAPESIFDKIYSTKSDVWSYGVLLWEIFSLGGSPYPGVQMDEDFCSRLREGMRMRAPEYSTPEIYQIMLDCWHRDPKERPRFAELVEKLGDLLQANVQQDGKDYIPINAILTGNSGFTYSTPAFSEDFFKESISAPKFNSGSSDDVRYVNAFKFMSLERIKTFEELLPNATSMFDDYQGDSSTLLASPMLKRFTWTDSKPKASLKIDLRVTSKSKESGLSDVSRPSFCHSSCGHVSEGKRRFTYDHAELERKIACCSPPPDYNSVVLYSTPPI
SMILES,inhibition [1] [%],inhibition [2] [%],inhibition [3] [%],inhibition [4] [%],inhibition [5] [%],inhibition [6] [%],inhibition [7] [%],inhibition [8] [%],inhibition [9] [%],inhibition [10] [%]
Cc1cc(O)cc(C)c1/C=C/c1cncc(C(=O)N(C)C)c1,2.26,2.92,9.21,2.21,3.14,2.14,2.25,-0.23,-2.56,3.45
CS(=O)(=O)Nc1cccc(-c2ccc3c(NC(=O)C4CC4)n[nH]c3c2)c1,-2.02,-0.31,4.5,-2.92,-1.44,0.45,0.14,-1.25,-0.54,2.53
O=S(=O)(CCOCc1ccc(-c2ccc3ncnc(Nc4ccc(OCc5cccc(F)c5)c(Cl)c4)c3c2)o1)c1ccccc1,0.08,-0.06,2.31,-2.31,0.57,4.16,2.25,-3.61,-0.44,-0.84
COC(=O)Nc1nc2cc(Oc3ccc(NC(=O)Nc4cccc(Br)c4)cc3)ccc2[nH]1,2.05,4.68,2.98,33,53.7,32.8,56.7,-2.2,0.6,6.92
CCn1c(-c2nonc2N)nc2c(C#CC(C)(C)O)nc(OCCNC)cc21,1.88,0.15,3.62,1.71,10.2,1.46,4.57,-1.99,-2.59,2.56
Nc1ccc(C#Cc2cncnc2Nc2ccc(OCc3cccc(F)c3)c(Cl)c2)cc1,1.61,3.78,4.78,0.39,1.35,0.49,2.64,1.46,-2.76,2.47
N#Cc1c(NC(=O)c2ccccc2F)sc2c1CCCC2,-0.54,1.26,1.21,-1.64,-1.09,0.49,-1.06,-2.89,0.85,-1.29
COc1cccc(-n2ncc3c(N/N=C/c4ccc(S(C)(=O)=O)cc4)ncnc32)c1,-1.16,28.5,64,5.44,18.8,8.26,27.9,18.6,1.37,10.6
[O-][S+]1CCN(Cc2ccc(-c3ccc4ncnc(Nc5ccc(OCc6ccccc6)c(Cl)c5)c4c3)o2)CC1,-0.87,-0.44,8.63,-0.09,1.05,5.36,2.27,0.74,-0.57,0.39
c1ccc(Nc2ncc(-c3ccccc3)o2)cc1,0.73,5.98,15,1.21,11.7,33.1,78.8,5.03,-4.84,4.31
CCS(=O)(=O)c1ccc(OC)c(Nc2ncc(-c3cccc(OC)c3)o2)c1,7.65,19.9,65.2,9.91,55.9,16.3,68,29.4,-4.34,7.64
NS(=O)(=O)c1ccc(Nc2cc(-c3cccc(O)c3)n[nH]2)cc1,4.03,2.88,6.79,2.51,11.9,5.64,23.2,3.16,-3.05,3.41
NS(=O)(=O)c1cccc(Nc2cc(-c3ccc(F)cc3)n[nH]2)c1,2.4,6.05,14.4,2.62,15.9,16.3,67.1,-2.62,-1.33,4.42
Cc1ccc(C(=O)NC2CC2)cc1-c1ccc2[nH]ncc2c1,0.32,-1.47,1.41,-2.04,-1.81,-3.48,0.84,-3.02,2.43,-1.74
Nc1nccc(C#Cc2cncnc2Nc2ccc(OCc3cccc(F)c3)c(Cl)c2)n1,-2.31,0.12,4.81,2.06,3.36,0.89,3.87,3.95,-1.09,3.02
CCCN1CCCC(c2ccc(Nc3nc(Nc4cc(F)ccc4C(N)=O)c4cc[nH]c4n3)c(OC)c2)C1 (stereo not given),12.2,4.94,7.28,2.54,0.66,3.86,13.1,5.98,-3.62,4.74
